Several values for one entry are separate records, joined by “and”; a condition that tells them apart may be missing. Equal entries are not always repeated. Records with an inconclusive call do not appear. The source holds several records for some structures; these can differ, active in one and inactive in another. Activity calls are given as the source filed them. Unless noted, calls follow the shape of the full dose curve.
What was measured:
[1] = qHTS assay to identify small molecule agonists of the farnesoid-X-receptor (FXR) signaling pathway - cell viability counter screen (AID 743218; active = well fitted curve in the direction sought with a large enough effect in the repeat runs; an effect the other way counts as inactive or inconclusive; also: nearly all actives have a fitted effect of over 45% in size; also: potency is read from the fitted curve at half-maximal effect)
In short: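 Viability of FXR-bla HEK 293T cells is measured by ATP-based CellTiter-Glo luminescence following 16 h compound treatment at 37 C and a prior 2 h room-temperature beta-lactamase substrate step.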

[2] = qHTS assay to identify small molecule antagonists of the farnesoid-X-receptor (FXR) signaling pathway - cell viability counter screen (AID 743221; active = well fitted cell-killing curve with a large enough effect in the repeat runs, not every such curve was filed as active; also: nearly all actives have a fitted effect of over 50% in size; also: potency is read from the fitted curve at half-maximal effect)
In short: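 Quantitative HTS of the Tox21 10K library run in parallel with the beta-lactamase reporter read. HEK 293T cells carrying a UAS-driven bla reporter got compound and 50 uM CDCA (final) for 16 h; ATP-based luminescence followed.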

[3] = qHTS assay to identify small molecule agonists of the vitamin D receptor (VDR) signaling pathway - cell viability counter screen (AID 743224; active = well fitted curve in the direction sought with a large enough effect in the repeat runs; an effect the other way counts as inactive or inconclusive; also: nearly all actives have a fitted effect of over 50% in size; also: potency is read from the fitted curve at half-maximal effect)
In short: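 Compounds were pin-transferred onto VDR-bla cells plated 4 h earlier; following 16 h incubation at 37C, cell viability was quantified by CellTiter-Glo luminescence after 30 min at room temperature.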

[4] = qHTS assay to identify small molecule antagonists of the vitamin D receptor (VDR) signaling pathway - cell viability counter screen (AID 743225; active = well fitted curve in the direction sought with a large enough effect in the repeat runs; an effect the other way counts as inactive or inconclusive; also: nearly all actives have a fitted effect of over 50% in size; also: potency is read from the fitted curve at half-maximal effect)
In short: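 Cells (VDR-UAS-bla HEK 293T) are plated, rested 4 h at 37C, dosed with compound and 3 nM final 1-alpha,25-dihydroxy vitamin D3, and incubated 16 h. Viability is taken from CellTiter-Glo luminescence in the reporter wells.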

[5] = qHTS assay to identify small molecule agonists of the NFkB signaling pathway (AID 1159509; active = well fitted curve in the direction sought with a large enough effect in the signal ratio in the repeat runs, not every such curve was filed as active; the % refers to the signal ratio; also: series mostly up to about 61 µM)
In short: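 Agonist activity was read as beta-lactamase-driven FRET change (460 and 530 nm emission, 405 nm excitation) following 1.5 hr substrate loading at room temperature. Beforehand, ME-180 NFkB-bla reporter cells were treated with compounds for 5 hr at 37 C.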

[6] = qHTS assay to identify small molecule agonists of the NFkB signaling pathway - cell viability counter screen (AID 1159515); also: series mostly up to about 61 µM; nearly all actives have a fitted effect of over 55% in size
In short: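 Parallel cytotoxicity counter screen in ME-180 cells carrying an NFkB-response-element beta-lactamase reporter, 2,000 cells/well. Compound exposure lasted 5 hr at 37 C, 5% CO2. Cell viability was quantified by CellTiter-Glo luminescence.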

[7] = qHTS assay to identify small molecule agonists of the endoplasmic reticulum stress response signaling pathway (AID 1159516; active = well fitted activation curve with a large enough effect in the signal ratio in the repeat runs, not every such curve was filed as active; the % refers to the signal ratio)
In short: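 Using a HeLa line with an ESRE-driven beta-lactamase gene, agonist activity was measured by FRET substrate fluorescence (460 and 530 nm emission) after cells were treated with compounds for 5 hr at 37 C and 5% CO2.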

[8] = qHTS assay to identify small molecule agonists of the endoplasmic reticulum stress response signaling pathway - cell viability counter screen (AID 1159517); also: nearly all actives have a fitted effect of over 50% in size; also: potency is read from the fitted curve at half-maximal effect
In short: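 Cpd-treated ESRE-bla HeLa (5 hr, 37 C) → LiveBLAzer 2 hr RT → CellTiter-Glo 30 min RT → luminescence.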

[9] = qHTS assay to identify small molecule antagonists of the retinoid-related orphan receptor gamma (ROR-gamma) signaling pathway - cell viability counter screen (AID 1159520; active = well fitted curve in the direction sought with a large enough effect in the repeat runs; an effect the other way counts as inactive or inconclusive; also: nearly all actives have a fitted effect of over 50% in size; also: potency is read from the fitted curve at half-maximal effect)
In short: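 Tet-on ROR gamma CHO cells (1,000/well) were plated 4 hr, given compounds in DMSO for 2 hr at 37 C, then induced with 1 uM final doxycycline for 16 hr. Viability was read as ATP by CellTiter-Glo luminescence after 30 min.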

[10] = target: Nuclear receptor ROR-gamma (Homo sapiens) (UniProt P51449); assay: qHTS assay to identify small molecule antagonists of the retinoid-related orphan receptor gamma (ROR-gamma) signaling pathway (AID 1159521; active = well fitted curve in the direction sought with a large enough effect in the repeat runs; an effect the other way counts as inactive or inconclusive)
In short: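 RORγ antagonism is scored from reduced reporter luminescence in Tet-on CHO cells. Induction used 1 uM final doxycycline hyclate for 16 h at 37 C, following a 2 h compound exposure.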

[11] = qHTS assay to identify small molecule agonists of the AP-1 signaling pathway - cell viability counter screen (AID 1159525); also: nearly all actives have a fitted effect of over 55% in size; also: potency is read from the fitted curve at half-maximal effect
In short: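 Each titration point was normalised to DMSO and tetra n-octyl ammonium bromide controls. The read was Cell Titer Glo luminescence after 30 min at RT, following 5 h compound exposure of ME-180 AP-1-bla cells at 37 °C.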

[12] = qHTS assay to identify small molecule agonists of the AP-1 signaling pathway (AID 1159526)
[13] = target: Retinoic acid receptor RXR-alpha (Homo sapiens) (UniProt P19793); assay: qHTS assay to identify small molecule agonists of the RXR signaling pathway (AID 1159527); also: nearly all actives have a fitted effect of over 35% in size
In short: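 qHTS of the Tox21 10K library in GeneBLAzer RXR-alpha HEK 293T cells carrying a beta-lactamase reporter […]; 16 hr treatment, 9-cis retinoic acid as agonist control, FRET read-out.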

[14] = target: Peroxisome proliferator-activated receptor delta (Homo sapiens) (UniProt Q03181); assay: qHTS assay to identify small molecule antagonists of the peroxisome proliferator-activated receptor delta (PPARd) signaling pathway (AID 743215; active = well fitted inhibition curve with a large enough effect in the signal ratio in the repeat runs, not every such curve was filed as active; the % refers to the signal ratio;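 also: cells stimulated with agonist L165041 at 300 nM final during compound exposure; series mostly up to about 62 µM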)
In short: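 Plated HEK293H PPARd-bla cells rested 5 h at 37 C and 5% CO2. Compound, then agonist L165041 at 300 nM final, was added; 17 h at 37 C followed. Substrate loading, 2 h room temperature, fluorescence measured.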

[15] = target: Peroxisome proliferator-activated receptor delta (Homo sapiens) (UniProt Q03181); assay: qHTS assay to identify small molecule agonists of the peroxisome proliferator-activated receptor delta (PPARd) signaling pathway (AID 743212)
In short: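 Cells expressing a UAS-driven beta-lactamase reporter (PPARd-bla HEK293H) were given test compounds after a 5 h settle and kept at 37 C. Reporter activity was then measured as FRET fluorescence using LiveBLAzer B/G substrate.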

[16] = qHTS assay to identify small molecule antagonists of the peroxisome proliferator-activated receptor delta (PPARd) signaling pathway - cell viability counter screen (AID 743213; active = well fitted curve in the direction sought with a large enough effect in the repeat runs; an effect the other way counts as inactive or inconclusive; also: nearly all actives have a fitted effect of over 50% in size; also: potency is read from the fitted curve at half-maximal effect)
In short: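 HEK293H cells with the PPARd UAS-bla reporter, co-treated 17 h at 37 C with compounds and L165041 (300 nM final), were lysed with CellTiter-Glo. Luminescence indicated viable cell content.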

[17] = target: Vitamin D3 receptor (Homo sapiens) (UniProt P11473); assay: qHTS assay to identify small molecule agonists of the vitamin D receptor (VDR) signaling pathway (AID 743222)
In short: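 Fluorescence from cleaved LiveBLAzer B/G FRET substrate served as readout. VDR-bla cells had been treated 16 h at 37C with test compounds in DMSO, following a 4 h settling period, and substrate was loaded for 2 h at RT.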

[18] = target: Vitamin D3 receptor (Homo sapiens) (UniProt P11473); assay: qHTS assay to identify small molecule antagonists of the vitamin D receptor (VDR) signaling pathway (AID 743223; active = well fitted inhibition curve with a large enough effect in the signal ratio in the repeat runs, not every such curve was filed as active; the % refers to the signal ratio)
In short: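 Fluorescence from LiveBLAzer B/G FRET substrate, read after 2 h at room temperature, reflects beta-lactamase reporter activity in VDR-bla cells treated 16 h at 37C with compounds and agonist 1alpha,25-dihydroxyvitamin D3 (3 nM final).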

[19] = target: Bile acid receptor (Homo sapiens) (UniProt Q96RI1); assay: qHTS assay to identify small molecule antagonists of the farnesoid-X-receptor (FXR) signaling pathway (AID 743217; active = well fitted inhibition curve with a large enough effect in the signal ratio in the repeat runs, not every such curve was filed as active; the % refers to the signal ratio)
In short: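 Screen of the Tox21 10K library in quantitative HTS format using FXR-UAS-bla HEK 293T reporter cells. Agonist chenodeoxycholic acid, 50 uM final, added with compounds; 16 h incubation at 37 °C; beta-lactamase FRET fluorescence measured.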

[20] = target: Bile acid receptor (Homo sapiens) (UniProt Q96RI1); assay: qHTS assay to identify small molecule agonists of the farnesoid-X-receptor (FXR) signaling pathway (AID 743220; active = well fitted activation curve with a large enough effect in the signal ratio in the repeat runs, not every such curve was filed as active; the % refers to the signal ratio)
In short: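 FXR-UAS-bla HEK 293T cells carrying a UAS-driven beta-lactamase reporter were plated for 5 h at 37C/5% CO2, then exposed to DMSO-dissolved Tox21 10K compounds for 16 h at 37C. A LiveBLAzer B/G FRET substrate was loaded for 2 h at room temperature before fluorescence reading.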

Measured: Potency

Sequence of Retinoic acid receptor RXR-alpha (Homo sapiens) (P19793 whole entry, looked up): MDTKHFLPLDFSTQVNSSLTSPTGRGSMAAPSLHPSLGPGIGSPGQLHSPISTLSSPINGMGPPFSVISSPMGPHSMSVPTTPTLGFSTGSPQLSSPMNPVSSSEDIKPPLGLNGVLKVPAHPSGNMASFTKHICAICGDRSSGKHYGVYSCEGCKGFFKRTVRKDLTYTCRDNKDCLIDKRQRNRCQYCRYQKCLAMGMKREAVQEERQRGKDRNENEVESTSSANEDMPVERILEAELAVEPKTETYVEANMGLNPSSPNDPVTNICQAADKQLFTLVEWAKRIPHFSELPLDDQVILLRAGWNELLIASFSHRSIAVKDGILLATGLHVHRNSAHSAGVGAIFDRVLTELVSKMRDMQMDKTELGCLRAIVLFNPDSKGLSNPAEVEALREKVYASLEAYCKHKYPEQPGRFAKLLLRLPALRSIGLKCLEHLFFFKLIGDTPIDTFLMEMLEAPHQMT
Sequence of Bile acid receptor (Homo sapiens) (Q96RI1 whole entry, looked up): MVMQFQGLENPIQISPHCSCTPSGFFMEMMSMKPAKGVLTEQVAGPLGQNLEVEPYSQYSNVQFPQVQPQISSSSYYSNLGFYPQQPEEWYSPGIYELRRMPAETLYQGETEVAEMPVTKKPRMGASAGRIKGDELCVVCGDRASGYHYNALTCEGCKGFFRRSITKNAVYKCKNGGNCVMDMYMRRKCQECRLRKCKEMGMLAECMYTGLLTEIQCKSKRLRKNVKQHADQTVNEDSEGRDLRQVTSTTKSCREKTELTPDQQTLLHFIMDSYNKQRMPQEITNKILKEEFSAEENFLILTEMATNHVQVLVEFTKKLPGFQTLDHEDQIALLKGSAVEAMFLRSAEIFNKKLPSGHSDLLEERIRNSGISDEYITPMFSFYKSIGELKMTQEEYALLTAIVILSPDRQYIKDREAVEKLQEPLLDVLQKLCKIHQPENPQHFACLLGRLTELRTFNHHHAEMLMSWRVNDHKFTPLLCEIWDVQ
Sequence of Peroxisome proliferator-activated receptor delta (Homo sapiens) (Q03181 whole entry, looked up): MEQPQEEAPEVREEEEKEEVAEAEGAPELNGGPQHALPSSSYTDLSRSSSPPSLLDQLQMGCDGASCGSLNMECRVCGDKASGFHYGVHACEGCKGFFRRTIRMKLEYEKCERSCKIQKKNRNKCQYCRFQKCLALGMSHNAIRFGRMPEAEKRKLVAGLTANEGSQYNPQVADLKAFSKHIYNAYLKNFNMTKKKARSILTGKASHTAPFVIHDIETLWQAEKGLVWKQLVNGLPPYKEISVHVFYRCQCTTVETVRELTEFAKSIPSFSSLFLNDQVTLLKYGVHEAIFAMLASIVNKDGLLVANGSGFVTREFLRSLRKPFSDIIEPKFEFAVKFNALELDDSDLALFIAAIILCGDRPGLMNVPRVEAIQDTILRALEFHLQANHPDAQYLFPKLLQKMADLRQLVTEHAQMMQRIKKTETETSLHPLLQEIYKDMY
Sequence of Vitamin D3 receptor (Homo sapiens) (P11473 whole entry, looked up): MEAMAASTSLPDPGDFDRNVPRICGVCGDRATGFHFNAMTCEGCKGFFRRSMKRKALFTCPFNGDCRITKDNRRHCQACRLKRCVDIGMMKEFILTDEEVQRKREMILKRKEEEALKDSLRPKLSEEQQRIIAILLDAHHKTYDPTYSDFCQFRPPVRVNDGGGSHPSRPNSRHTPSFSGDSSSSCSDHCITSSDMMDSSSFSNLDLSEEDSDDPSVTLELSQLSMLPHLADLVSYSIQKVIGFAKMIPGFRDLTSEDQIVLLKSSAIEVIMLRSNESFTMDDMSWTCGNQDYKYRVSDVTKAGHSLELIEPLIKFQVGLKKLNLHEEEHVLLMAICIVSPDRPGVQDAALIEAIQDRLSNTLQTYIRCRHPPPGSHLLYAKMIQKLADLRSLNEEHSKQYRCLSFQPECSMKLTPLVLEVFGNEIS

CCC(C)C(C)(COC(N)=O)COC(N)=O (configuration not stated)
inactive: [1] | [2] | [3] | [4] | [5] | [6] | [7] | [8] | [9] | [10] | [11] | [12] | [13]

COc1cc(CC(C)N)cc(OC)c1OC (configuration not stated)
inactive: [14] | [1] | [2] | [3] | [4] | [5] | [6] | [7] | [8] | [9] | [10] | [11] | [12] | [13]

ClC1=C(Cl)C2(Cl)C(CBr)CC1(Cl)C2(Cl)Cl (configuration not stated)
54.9 µM (active) and inactive: [1] | [8]
34.7 µM (active) and inactive: [3]
inactive: [15] | [16] | [14] | [2] | [17] | [18] | [5] | [6] | [7] | [9] | [10] | [11] | [13]

Cc1ccc(-c2nc3ccc(C)cn3c2CC(=O)N(C)C)cc1
inactive: [16] | [2] | [18] | [3] | [4] | [5] | [6] | [7] | [8] | [9] | [10] | [11] | [12] | [13]

CC(C)[N+](C)(CCC(C(N)=O)(c1ccccc1)c1ccccc1)C(C)C
inactive: [2] | [3] | [4] | [5] | [6] | [7] | [8] | [9] | [10] | [11] | [12] | [13]

CCCN1CCC[C@@H]2Cc3nc(N)ncc3C[C@H]21
inactive: [1] | [2] | [17] | [18] | [3] | [5] | [6] | [7] | [8] | [9] | [10] | [11] | [12] | [13]

O=C(O)C(F)(F)C(F)(F)C(F)(F)C(F)(F)C(F)(F)C(F)(F)F
inactive: [14] | [19] | [1] | [20] | [2] | [17] | [18] | [3] | [4] | [5] | [6] | [7] | [8] | [9] | [10] | [11] | [12] | [13]

CCNc1nc(NCC)nc(SC)n1
inactive: [1] | [2] | [17] | [18] | [3] | [4] | [5] | [6] | [7] | [8] | [9] | [10] | [11] | [12] | [13]

Cn1c(CCCC(=O)O)nc2cc(N(CCCl)CCCl)ccc21
inactive: [15] | [16] | [14] | [19] | [1] | [20] | [2] | [3] | [4] | [6] | [7] | [8] | [9] | [10] | [11] | [12] | [13]

CCOC(=O)CC(SP(=S)(OC)OC)C(=O)OCC (configuration not stated)
inactive: [15] | [16] | [14] | [1] | [2] | [17] | [18] | [3] | [5] | [6] | [7] | [8] | [9] | [10] | [11] | [12]

CON(C)C(=O)Nc1ccc(Br)c(Cl)c1
inactive: [1] | [2] | [17] | [3] | [5] | [6] | [7] | [8] | [9] | [10] | [11] | [12] | [13]

CCC(=O)c1ccc(Cl)cc1
inactive: [14] | [1] | [2] | [17] | [18] | [3] | [4] | [5] | [6] | [7] | [8] | [9] | [10] | [11] | [12] | [13]

O=C1C2CC=CCC2C(=O)N1SC(Cl)(Cl)Cl (configuration not stated)
inactive and 12.1 µM (active): [16]
inactive and 21.5 µM (active): [1] | [4]
inactive: [17] | [18] | [5] | [6] | [7] | [8] | [13]
inactive and 48.2 µM (active): [11]
inactive and 42.9 µM (active): [2]
inactive and 6.81 µM (active): [3]
inactive and 1.9 µM (active): [9]

CCN(CC)CCOC(=O)C(O)(c1ccccc1)c1ccccc1
inactive: [15] | [16] | [14] | [19] | [1] | [20] | [2] | [3] | [6] | [7] | [8] | [9] | [10] | [11] | [12] | [13]

Oc1ccc2c3c1O[C@H]1[C@@H](O)C=C[C@H]4[C@@H](C2)NCC[C@@]341
inactive: [19] | [1] | [20] | [2] | [17] | [18] | [3] | [4] | [5] | [6] | [7] | [8] | [9] | [10] | [11] | [12] | [13]

CC(C)(C)NC[C@H](O)c1ccc(O)cc1Cl
inactive: [15] | [16] | [14] | [19] | [1] | [20] | [2] | [17] | [18] | [3] | [4] | [6] | [7] | [8] | [9] | [10] | [11] | [12] | [13]

CC[C@H](N)c1ccccc1
inactive: [1] | [2] | [17] | [18] | [3] | [4] | [5] | [6] | [7] | [8] | [9] | [10] | [11] | [12] | [13]

NC(=O)OCCCc1ccccc1
inactive: [1] | [2] | [3] | [4] | [5] | [6] | [7] | [8] | [9] | [10] | [11] | [12] | [13]

Source: PubChem BioAssay (Tox21)
